Test systems include DU-145 prostate; K-562 leukemia; MALME-3M melanoma; MDA-MB-231 breast; RXF 393 renal; SF-268 CNS; SF-539 CNS; UACC-257 melanoma; M14 melanoma; HCT-15 colon; HT29 colon; SNB-75 CNS; SNB-19 CNS; U251 CNS; PC-3 prostate; SK-MEL-5 melanoma; UACC-62 melanoma; LOX IMVI melanoma; SK-MEL-28 melanoma.
Assay in all cases: NCI-60 one-dose screen, 48 h (100 = growth as untreated, 0 = no growth, -100 = all killed)
Details in all cases: 10 µM unless noted

The panel holds about 83,000 compounds, 20% with a hit somewhere; the sample as a whole holds those more often.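 Interpretation: 100, growth as untreated; towards 0, rising growth inhibition; 0, no net growth; 0 to -100, cell death. Compounds scoring below 10 were considered active.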 A number with no mark means an inactive call. Calls of active or inactive are those of the source.

This is an account of results in PubChem BioAssay (NCI).

Consider `CCOC(=O)c1ccc(NC(=O)NC2=NCCS2)cc1`, for which the growth was 0.751% (active) in the assay with DU-145 prostate; 58.6% in the assay with K-562 leukemia; 8.27% (active) in the assay on MALME-3M melanoma; 51.8% with MDA-MB-231 breast; -15.3% (active) in the assay with RXF 393 renal; 40.4% with SF-268 CNS. Also, the growth in the assay with SF-539 CNS is 1.9% (active); in the assay with UACC-257 melanoma it was 80.5%; in the assay with M14 melanoma, 34.9%; with HCT-15 colon it was 59.3%; in the assay with HT29 colon, 106%; in the assay with SNB-75 CNS, 21.5%. The growth in the assay on SNB-19 CNS is 54.3%; in the assay with U251 CNS, 26.6%; with PC-3 prostate it was 16%; with SK-MEL-5 melanoma it was 75.9%; with UACC-62 melanoma it was 78.9%; with LOX IMVI melanoma it was 92.4%. In addition, in the assay on SK-MEL-28 melanoma, the growth was 87.3%.

For the compound `Cc1cc(C)cc(Nc2cc(C)nc3nc(C(F)(F)F)nn23)c1`, the growth in the assay with DU-145 prostate is 38.1%; in the assay with K-562 leukemia it was 20.2%; in the assay with MALME-3M melanoma it was 45.5%; in the assay with MDA-MB-231 breast, 50.1%; in the assay on RXF 393 renal, 52.1%; with SF-268 CNS it was 28.7%. For the same compound, the growth with SF-539 CNS was 4.14% (active); with UACC-257 melanoma, 30.7%; in the assay with M14 melanoma, 24%; in the assay on HCT-15 colon, 30.4%; with HT29 colon it was 41.5%; in the assay with SNB-75 CNS, 61.6%. The growth was 45.7% in the assay on SNB-19 CNS; 31.5% in the assay on U251 CNS; 57.1% in the assay on PC-3 prostate; 32.1% with SK-MEL-5 melanoma; -33.8% (active) in the assay with UACC-62 melanoma; 24.1% in the assay with LOX IMVI melanoma. In addition, the growth in the assay on SK-MEL-28 melanoma is 50.8%.

As to `COc1cc(NC(C)CCCN)c2ncccc2c1Sc1ccc(Cl)cc1` (centres undefined), the growth in the assay on DU-145 prostate was 76.3%; in the assay on K-562 leukemia, -33.2% (active); with MALME-3M melanoma, 82.4%; in the assay on MDA-MB-231 breast, 36%; with RXF 393 renal, 57.9%; with SF-268 CNS it was 70.5%. Besides, the growth with SF-539 CNS was 75.9%; with UACC-257 melanoma it was 65.1%; in the assay with M14 melanoma it was 27.5%; in the assay with HCT-15 colon, 39.3%; in the assay on HT29 colon it was -46.4% (active); with SNB-75 CNS, 48.7%. The growth was 78.3% in the assay with SNB-19 CNS; 39.3% in the assay on U251 CNS; 47.1% with PC-3 prostate; 67.3% in the assay on SK-MEL-5 melanoma; 81.2% in the assay with UACC-62 melanoma; -62.4% (active) in the assay with LOX IMVI melanoma. The growth in the assay on SK-MEL-28 melanoma was 93.3%.

Turning to `CC(C)N1CCN(c2ccncc2S(=O)(=O)N2CCN(C)CC2)CC1`, the growth in the assay on DU-145 prostate is 110%; in the assay with K-562 leukemia, 98%; in the assay on MALME-3M melanoma, 113%; in the assay with MDA-MB-231 breast, 101%; with RXF 393 renal, 107%; in the assay on SF-268 CNS, 107%. In addition, the growth is 99.8% with SF-539 CNS; 102% in the assay with UACC-257 melanoma; 99.5% with M14 melanoma; 97.6% in the assay on HCT-15 colon; 102% with HT29 colon; 80.6% in the assay with SNB-75 CNS. In addition, the growth is 98.7% in the assay with SNB-19 CNS; 98.8% with U251 CNS; 100% in the assay with SK-MEL-5 melanoma; 108% in the assay with UACC-62 melanoma; 97.4% with LOX IMVI melanoma; 114% with SK-MEL-28 melanoma.

For `COC(=O)C(CCC(=O)CCl)N1C(=O)c2ccccc2C1=O` (centres undefined), the growth was 87.6% with DU-145 prostate; 28.6% in the assay on K-562 leukemia; 42.2% with MALME-3M melanoma; 84.6% with MDA-MB-231 breast; 25.8% with RXF 393 renal; 56.5% in the assay on SF-268 CNS. The growth is 64.9% with SF-539 CNS; 69.7% with UACC-257 melanoma; 39.9% in the assay with M14 melanoma; 48.1% in the assay on HCT-15 colon; 34.3% with HT29 colon; 91.5% in the assay on SNB-75 CNS. Besides, the growth with SNB-19 CNS is 99.9%; in the assay on U251 CNS it was 47.1%; in the assay on PC-3 prostate it was 60.3%; in the assay on SK-MEL-5 melanoma, 71.3%; in the assay with UACC-62 melanoma, 64.8%; with LOX IMVI melanoma, -44.1% (active). In the assay with SK-MEL-28 melanoma, the growth is 87%.

On to `CCOC(=O)c1ccc(NCCC(=O)O)cc1`, for which the growth in the assay with DU-145 prostate was 126%; in the assay with K-562 leukemia it was 90.4%; in the assay on MALME-3M melanoma it was 110%; in the assay on MDA-MB-231 breast, 122%; with RXF 393 renal, 111%; with SF-268 CNS, 119%. Moreover, the growth is 112% with SF-539 CNS; 104% with UACC-257 melanoma; 104% with M14 melanoma; 97.1% with HCT-15 colon; 96.8% in the assay with HT29 colon; 96% in the assay on SNB-75 CNS. The growth in the assay with SNB-19 CNS is 105%; in the assay with U251 CNS it was 109%; with SK-MEL-5 melanoma it was 104%; in the assay with UACC-62 melanoma, 102%; in the assay with LOX IMVI melanoma it was 101%; with SK-MEL-28 melanoma, 107%.

As for `OC(c1cc2c(Cl)cc(Cl)cc2c2cc(C(F)(F)F)ccc12)C1CCCCN1` (centres undefined), the growth is -94.5% (active) in the assay on DU-145 prostate; -75.5% (active) with K-562 leukemia; -44% (active) in the assay with MALME-3M melanoma; -73% (active) with MDA-MB-231 breast; -90.9% (active) in the assay with RXF 393 renal; -82.9% (active) in the assay with SF-268 CNS. In addition, the growth is -81.5% (active) with SF-539 CNS; -67.1% (active) in the assay with UACC-257 melanoma; -82.3% (active) with M14 melanoma; -66.8% (active) in the assay on HCT-15 colon; -80.5% (active) in the assay with HT29 colon; -91% (active) in the assay on SNB-75 CNS. Besides, the growth in the assay on SNB-19 CNS is -72.8% (active); with U251 CNS, -93% (active); with PC-3 prostate, -84% (active); in the assay with SK-MEL-5 melanoma, 8.25% (active); in the assay on UACC-62 melanoma, -72.4% (active); in the assay on LOX IMVI melanoma it was -66.2% (active). Besides, in the assay on SK-MEL-28 melanoma, the growth was -75.4% (active).

`CCN(CC)CCCNc1cccc2c(C)cc(OC)nc12`: the growth with DU-145 prostate is 114%; in the assay on K-562 leukemia, 92.3%; in the assay with MALME-3M melanoma, 107%; with MDA-MB-231 breast, 81%; in the assay with RXF 393 renal it was 93.9%; in the assay with SF-268 CNS, 104%. Further, the growth was 88.8% with SF-539 CNS; 98.9% with UACC-257 melanoma; 93.2% in the assay on M14 melanoma; 94.9% in the assay on HCT-15 colon; 87.6% in the assay on HT29 colon; 76.8% with SNB-75 CNS. Besides, the growth with SNB-19 CNS was 94.9%; in the assay on U251 CNS, 94.3%; in the assay on PC-3 prostate it was 75.1%; with SK-MEL-5 melanoma it was 91.3%; in the assay with UACC-62 melanoma, 85.3%; with LOX IMVI melanoma, 105%. Moreover, the growth in the assay with SK-MEL-28 melanoma is 103%.

Consider `CCOC(C)(c1ccc(Cl)cc1)C1CCNCC1` (centres undefined), for which the growth in the assay with DU-145 prostate is 102%; in the assay with K-562 leukemia, 65.3%; in the assay on MALME-3M melanoma, 99.9%; in the assay with MDA-MB-231 breast, 102%; in the assay on RXF 393 renal it was 109%; in the assay with SF-268 CNS it was 115%. Further, the growth in the assay with SF-539 CNS is 88.1%; with UACC-257 melanoma it was 78.2%; in the assay with M14 melanoma, 86.6%; with HCT-15 colon it was 94.8%; with HT29 colon it was 85.2%; in the assay on SNB-75 CNS, 82.2%. In addition, the growth in the assay on SNB-19 CNS is 101%; in the assay on U251 CNS it was 92.4%; in the assay on PC-3 prostate, 82.6%; with SK-MEL-5 melanoma, 102%; in the assay on UACC-62 melanoma, 101%; in the assay on LOX IMVI melanoma, 65.2%. Besides, in the assay on SK-MEL-28 melanoma, the growth is 109%.
